Reference: PubChem BioAssay AID1159580 (chemical genetic matrix, 2015)
“And” between values parts separate entries of the source, which are not always exact repeats. Equal entries are not always repeated. Out of some 5,500 compounds screened, about 2,000 (36%) were called active. About 18% were inconclusive and are not listed. No stated cut-off is given here; in the data, active means normalized growth mostly below about 0.91 (no sharp cut-off); inconclusive means no clear call, values can overlap the other calls; inactive means mostly above about 0.92. This is one part of the list.

Assay: chemical genetic growth profiling, strain panel (AID 1159580);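 further: tested at 20 µM; growth read once vehicle control cultures reached saturation at 30 °C; 1 = growth at the plate median or of vehicle wells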
Settings: S. cerevisiae deletion strains, growth OD

With O=c1c(O)c(-c2ccccc2)oc2ccccc12 the normalized growth (locus YAL013W, strain DEP1, stronger effect = lower value) was 0.993 (inactive), the normalized growth (locus YAL021C, strain ccr4, stronger effect = lower value) was 0.424 (active) and the normalized growth (locus YAL026C, strain drs2, stronger effect = lower value) was 0.17 (active). The normalized growth (locus YAL030W, strain snc1, stronger effect = lower value) was 0.68 (active), the normalized growth (locus YBL061C, strain skt5, stronger effect = lower value) was 0.578 (active) and the normalized growth (locus YBR009C, strain hhf1, stronger effect = lower value) was 0.61 (active). For the same compound, the normalized growth (locus YBR021W, strain FUR4, stronger effect = lower value) was 1.01 (inactive), the normalized growth (locus YBR023C, strain chs3, stronger effect = lower value) was 0.363 (active) and the normalized growth (locus YBR171W, strain sec66, stronger effect = lower value) was 0.815 (active). The normalized growth (locus YBR229C, strain ROT2, stronger effect = lower value) was 0.963 (inactive), the normalized growth (locus YBR231C, strain swc5, stronger effect = lower value) was 0.418 (active) and the normalized growth (locus YBR279W, strain paf1, stronger effect = lower value) was 0.447 (active). For the same compound, the normalized growth (locus YCL011C, strain gbp2, stronger effect = lower value) was 0.51 (active), the normalized growth (locus YCL016C, strain dcc1, stronger effect = lower value) was 0.628 (active) and the normalized growth (locus YCL029C, strain bik1, stronger effect = lower value) was 0.983 (inactive). The normalized growth (locus YCL061C, strain MRC1, stronger effect = lower value) was 0.527 (active), the normalized growth (locus YCL069W, strain vba3, stronger effect = lower value) was 0.47 (active) and the normalized growth (locus YCR088W, strain abp1, stronger effect = lower value) was 0.654 (active). The normalized growth (locus YDL005C, strain med2, stronger effect = lower value) was 0.855 (active), the normalized growth (locus YDL035C, strain GPR1, stronger effect = lower value) was 0.985 (inactive) and the normalized growth (locus YDL040C, strain nat1, stronger effect = lower value) was 0.794 (active). For the same compound, the normalized growth (locus YDL074C, strain BRE1, stronger effect = lower value) was 1.01 (inactive), the normalized growth (locus YDL101C, strain DUN1, stronger effect = lower value) was 0.997 (inactive) and the normalized growth (locus YDL185W, strain tfp1, stronger effect = lower value) was 0.974 (inactive). The normalized growth (locus YDL192W, strain arf1, stronger effect = lower value) was 1 (inactive), the normalized growth (locus YDR001C, strain nth1, stronger effect = lower value) was 0.651 (active) and the normalized growth (locus YDR069C, strain doa4, stronger effect = lower value) was 0.302 (active). For the same compound, the normalized growth (locus YDR101C, strain arx1, stronger effect = lower value) was 1.03 (inactive), the normalized growth (locus YDR137W, strain rgp1, stronger effect = lower value) was 0.363 (active) and the normalized growth (locus YDR150W, strain NUM1, stronger effect = lower value) was 0.993 (inactive). For the same compound, the normalized growth (locus YDR159W, strain sac3, stronger effect = lower value) was 0.929 (inactive), the normalized growth (locus YDR162C, strain NBP2, stronger effect = lower value) was 0.981 (inactive) and the normalized growth (locus YDR195W, strain ref2) was 1.17 [resistant] (active). The normalized growth (locus YDR297W, strain sur2, stronger effect = lower value) was 0.709 (active), the normalized growth (locus YDR318W, strain mcm21, stronger effect = lower value) was 0.963 (inactive) and the normalized growth (locus YDR334W, strain swr1, stronger effect = lower value) was 0.347 (active). For the same compound, the normalized growth (locus YDR335W, strain msn5, stronger effect = lower value) was 0.608 (active), the normalized growth (locus YDR388W, stronger effect = lower value) was 0.994 (inactive) and the normalized growth (locus YDR392W, strain spt3, stronger effect = lower value) was 0.135 (active). The normalized growth (locus YDR502C, strain sam2, stronger effect = lower value) was 1.01 (inactive), the normalized growth (locus YEL003W, strain gim4, stronger effect = lower value) was 0.595 (active) and the normalized growth (locus YEL037C, strain rad23, stronger effect = lower value) was 0.465 (active). The normalized growth (locus YEL061C, strain CIN8 (second series), stronger effect = lower value) was 0.592 (active), the normalized growth (locus YEL061C, strain CIN8, stronger effect = lower value) was 0.984 (inactive) and the normalized growth (locus YER015W, strain faa2, stronger effect = lower value) was 0.455 (active). For the same compound, the normalized growth (locus YER016W, strain bim1, stronger effect = lower value) was 0.81 (active), the normalized growth (locus YER110C, stronger effect = lower value) was 0.987 (inactive) and the normalized growth (locus YER111C, strain swi4, stronger effect = lower value) was 0.71 (active). For the same compound, the normalized growth (locus YER155C, strain BEM2 (second series), stronger effect = lower value) was 0.602 (active), the normalized growth (locus YER155C, strain BEM2, stronger effect = lower value) was 0.999 (inactive) and the normalized growth (locus YER167W, strain BCK2, stronger effect = lower value) was 0.99 (inactive). The normalized growth (locus YFR010W, strain ubp6, stronger effect = lower value) was 0.291 (active), the normalized growth (locus YGL078C, strain dbp3, stronger effect = lower value) was 0.991 (inactive) and the normalized growth (locus YGL086W, strain mad1, stronger effect = lower value) was 1.04 (inactive). The normalized growth (locus YGL167C, strain pmr1, stronger effect = lower value) was 0.834 (active), the normalized growth (locus YGL173C, strain kem1, stronger effect = lower value) was 0.271 (active) and the normalized growth (locus YGL227W, strain vid30, stronger effect = lower value) was 0.771 (active). The normalized growth (locus YGL240W, strain doc1, stronger effect = lower value) was 0.643 (active), the normalized growth (locus YGL248W, strain PDE1, stronger effect = lower value) was 0.986 (inactive) and the normalized growth (locus YGL253W, strain hxk2, stronger effect = lower value) was 0.356 (active). The normalized growth (locus YGR078C, strain PAC10, stronger effect = lower value) was 0.991 (inactive), the normalized growth (locus YGR135W, strain pre9, stronger effect = lower value) was 0.977 (inactive) and the normalized growth (locus YGR229C, strain SMI1, stronger effect = lower value) was 0.998 (inactive). The normalized growth (locus YGR252W, strain gcn5, stronger effect = lower value) was 0.947 (inactive), the normalized growth (locus YHR013C, strain ard1, stronger effect = lower value) was 0.219 (active) and the normalized growth (locus YHR027C, strain rpn1, stronger effect = lower value) was 0.268 (active). For the same compound, the normalized growth (locus YHR030C, strain SLT2, stronger effect = lower value) was 0.991 (inactive) and 0.591 (active), the normalized growth (locus YHR079C, strain IRE1 (second series), stronger effect = lower value) was 0.993 (inactive) and the normalized growth (locus YHR079C, strain IRE1, stronger effect = lower value) was 0.812 (active). The normalized growth (locus YHR094C, strain hxt1, stronger effect = lower value) was 0.975 (inactive), the normalized growth (locus YHR129C, strain ARP1, stronger effect = lower value) was 0.982 (inactive) and the normalized growth (locus YHR142W, strain chs7, stronger effect = lower value) was 0.294 (active). The normalized growth (locus YHR200W, strain rpn10, stronger effect = lower value) was 0.992 (inactive), the normalized growth (locus YIL066C, strain RNR3, stronger effect = lower value) was 0.978 (inactive) and the normalized growth (locus YIL073C, strain SPO22, stronger effect = lower value) was 0.996 (inactive). The normalized growth (locus YIL125W, strain kgd1, stronger effect = lower value) was 0.999 (inactive), the normalized growth (locus YIR030C, strain dcg1, stronger effect = lower value) was 0.998 (inactive) and the normalized growth (locus YJL092W, strain hpr5, stronger effect = lower value) was 0.545 (active). For the same compound, the normalized growth (locus YJL095W, strain BCK1 (second series), stronger effect = lower value) was 0.453 (active), the normalized growth (locus YJL095W, strain BCK1, stronger effect = lower value) was 0.983 (inactive) and 0.617 (active) and the normalized growth (locus YJL115W, strain asf1, stronger effect = lower value) was 0.616 (active). The normalized growth (locus YJL129C, strain trk1, stronger effect = lower value) was 0.77 (active), the normalized growth (locus YJL134W, strain LCB3, stronger effect = lower value) was 0.986 (inactive) and the normalized growth (locus YJL154C, strain vps35, stronger effect = lower value) was 0.752 (active). The normalized growth (locus YJL164C, strain tpk1, stronger effect = lower value) was 0.333 (active), the normalized growth (locus YJL166W, strain qcr8, stronger effect = lower value) was 0.355 (active) and the normalized growth (locus YJL168C, strain set2, stronger effect = lower value) was 0.994 (inactive). The normalized growth (locus YJL187C, strain SWE1 (second series), stronger effect = lower value) was 1.01 (inactive).
